In article PMC4336329 (PLoS ONE, 2015):
Among all 310,000 compounds or so, about 14,000 (4.5%) showed an effect of 50% or more. Effects have a minus sign here. What follows is part of a selection rich in strong results, with near analogues and random picks from the rest.

What follows are molecules tested against human ether-à-go-go-related gene (hERG) potassium channel (human, UniProt Q12809) (assay: primary screen, population patch clamp on CHO cells stably expressing hERG; higher = less effect of the substance).
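Also: peak tail current of the secondary pulse compared with the same well before compound.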

Sequence of human ether-à-go-go-related gene (hERG) potassium channel (Q12809 whole entry, looked up): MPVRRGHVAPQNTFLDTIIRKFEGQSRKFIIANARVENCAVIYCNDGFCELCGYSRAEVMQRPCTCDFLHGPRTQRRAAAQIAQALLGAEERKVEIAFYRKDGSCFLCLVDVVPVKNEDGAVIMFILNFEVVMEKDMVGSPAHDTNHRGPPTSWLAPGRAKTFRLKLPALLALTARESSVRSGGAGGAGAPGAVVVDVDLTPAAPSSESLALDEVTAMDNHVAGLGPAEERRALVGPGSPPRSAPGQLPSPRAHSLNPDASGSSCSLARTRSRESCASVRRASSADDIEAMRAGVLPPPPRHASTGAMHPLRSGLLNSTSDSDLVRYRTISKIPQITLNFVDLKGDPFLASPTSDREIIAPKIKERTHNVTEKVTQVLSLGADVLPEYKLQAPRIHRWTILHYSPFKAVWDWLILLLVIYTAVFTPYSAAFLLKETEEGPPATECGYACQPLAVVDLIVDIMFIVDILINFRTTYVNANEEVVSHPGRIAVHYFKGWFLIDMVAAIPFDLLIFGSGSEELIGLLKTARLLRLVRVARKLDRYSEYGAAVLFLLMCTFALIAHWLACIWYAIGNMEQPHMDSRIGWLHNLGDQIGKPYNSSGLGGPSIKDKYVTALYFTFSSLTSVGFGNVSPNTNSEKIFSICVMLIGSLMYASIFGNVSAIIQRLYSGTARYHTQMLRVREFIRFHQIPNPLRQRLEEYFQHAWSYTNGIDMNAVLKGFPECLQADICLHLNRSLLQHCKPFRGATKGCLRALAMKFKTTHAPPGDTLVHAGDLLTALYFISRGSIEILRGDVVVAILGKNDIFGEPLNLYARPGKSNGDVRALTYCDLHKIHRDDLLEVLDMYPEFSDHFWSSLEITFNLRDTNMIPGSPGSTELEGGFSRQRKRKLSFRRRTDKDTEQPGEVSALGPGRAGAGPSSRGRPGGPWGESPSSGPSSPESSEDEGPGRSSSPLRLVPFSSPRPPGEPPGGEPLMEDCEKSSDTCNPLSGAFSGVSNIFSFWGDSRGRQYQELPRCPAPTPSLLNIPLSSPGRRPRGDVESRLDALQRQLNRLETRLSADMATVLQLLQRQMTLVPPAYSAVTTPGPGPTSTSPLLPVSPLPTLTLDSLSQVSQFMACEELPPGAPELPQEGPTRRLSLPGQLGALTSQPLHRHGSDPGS

Q: `CCCCC1C(=O)N(c2ccccc2)N(c2ccc(O)cc2)C1=O` (centres unmarked) was tested. Which “hERG current change (%, negative = inhibition) at 10uM” value did it give?
A: -9%

Q: With `O=C(COc1ccccc1Cl)Nc1ccc2c(c1)OCO2` as the molecule, how does the “hERG current change (%, negative = inhibition) at 10uM” value read?
A: 11.1%

Q: `COc1ccccc1CSc1ncc(-c2ccc([N+](=O)[O-])cc2)[nH]1` was tested. Which “hERG current change (%, negative = inhibition) at 10uM” value did it give?
A: -13.8%

Q: For `CCOC(=O)Cn1c(=O)c2c(nc3n2CCCCN3c2ccc(C)cc2)n(C)c1=O`, which “hERG current change (%, negative = inhibition) at 10uM” value is on record?
A: -19.5%

Q: For `COc1ccc(S(=O)(=O)Nc2ccc(S(=O)(=O)Nc3nccs3)cc2)cc1`, which “hERG current change (%, negative = inhibition) at 10uM” value is on record?
A: 19.9%

Q: Which “hERG current change (%, negative = inhibition) at 10uM” value does the source give for `O=C(Nc1ccnn1C1CCN(C/C=C/c2ccc(F)cc2)CC1)C1CCCC1` here?
A: -76.2%

Q: With `COc1cccc(-c2cn(C[C@H]3CC[C@@H]([C@@H]4CC[C@H](Cn5cc(-c6cccc(OC)c6)nn5)O4)O3)nn2)c1` as the molecule, how does the “hERG current change (%, negative = inhibition) at 10uM” value read?
A: -72.7%

Q: For `Cc1cc(O)c2c(C)c(CC(=O)N3CCN(C(=O)C4COc5ccccc5O4)CC3)c(=O)oc2c1` (centres unmarked), which “hERG current change (%, negative = inhibition) at 10uM” value is on record?
A: -28%

Q: `Cc1noc(C)c1CSc1nnc2ccc3ccccc3n12` was tested. Which “hERG current change (%, negative = inhibition) at 10uM” value did it give?
A: -25.1%

Q: For `COc1cc(NC(=O)c2cccc3c2C(=O)N(Cc2cccnc2)C3)cc(OC)c1OC`, which “hERG current change (%, negative = inhibition) at 10uM” value is on record?
A: -79.2%

Q: With `CCN(CC)S(=O)(=O)c1ccc(N2CCCC2)c(NC(=O)c2ccncc2)c1` as the molecule, how does the “hERG current change (%, negative = inhibition) at 10uM” value read?
A: -22.6%

Q: How did the “hERG current change (%, negative = inhibition) at 10uM” value turn out when `COc1ccc(C(=O)N2CCN(C3CCCCC3)CC2)c(OC)c1` was run?
A: -73.6%

Q: Which “hERG current change (%, negative = inhibition) at 10uM” value does the source give for `COC(=O)CCCC(=O)N1CCC(CCC(=O)NC2CC2)CC1` here?
A: 16.6%

Q: Which “hERG current change (%, negative = inhibition) at 10uM” value does the source give for `O=C(NCCc1ccccc1)C1CCC(=O)N1CCc1ccccc1` (centres unmarked) here?
A: 8.78%

Q: For `CCc1cc2c(=O)n(Cc3ccco3)c(SCc3c(C)noc3C)nc2s1`, which “hERG current change (%, negative = inhibition) at 10uM” value is on record?
A: -5.47%

Q: With `CCOC(=O)C1CCN(C(=O)c2ccc3c(c2)S(=O)(=O)c2ccccc2C3=O)CC1` as the molecule, how does the “hERG current change (%, negative = inhibition) at 10uM” value read?
A: -76.6%

Q: With `CCC(C(=O)N1CCN(c2ccccn2)CC1)n1nc(C)n2c(cc3occc32)c1=O` (centres unmarked) as the molecule, how does the “hERG current change (%, negative = inhibition) at 10uM” value read?
A: -5.95%

Q: How did the “hERG current change (%, negative = inhibition) at 10uM” value turn out when `Cc1nc(N2CCN(c3ccccn3)CC2)c2c(C)c(C(=O)Nc3ccc(F)cc3Cl)sc2n1` was run?
A: -41.6%

Q: Which “hERG current change (%, negative = inhibition) at 10uM” value does the source give for `CCc1ccc(NC(=O)C(=O)NCC2CCCO2)cc1` (centres unmarked) here?
A: 10%

Q: With `c1ccc(CN2CCC(Nc3ncnc4sccc34)CC2)cc1` as the molecule, how does the “hERG current change (%, negative = inhibition) at 10uM” value read?
A: -66.9%

Q: For `CCn1c(SCC(=O)Nc2ccc(C(C)=O)cc2)nc2c([nH]c3ccccc32)c1=O`, which “hERG current change (%, negative = inhibition) at 10uM” value is on record?
A: 5.85%

Q: With `CN(C)CCN(C(=O)c1cccs1)c1nc2cc3c(cc2s1)OCCO3.Cl` as the molecule, how does the “hERG current change (%, negative = inhibition) at 10uM” value read?
A: -23.6%

Q: For `Cc1ccc(C(=O)NCCc2ccc(S(=O)(=O)N3CCCC3)cc2)cc1`, which “hERG current change (%, negative = inhibition) at 10uM” value is on record?
A: -0.599%

Q: `O=C(CN1CCN(S(=O)(=O)c2ccccc2)CC1)Nc1ccccc1Cl` was tested. Which “hERG current change (%, negative = inhibition) at 10uM” value did it give?
A: -6.93%

Q: For `C/C(=N\NC(=O)c1ccc(Cl)cc1)c1ccc(Br)s1`, which “hERG current change (%, negative = inhibition) at 10uM” value is on record?
A: 2.93%

Q: For `CCN1CCN(CC(=O)Nc2sc3c(c2C#N)CCC(C)C3)CC1` (centres unmarked), which “hERG current change (%, negative = inhibition) at 10uM” value is on record?
A: -51.7%

Q: With `OC1(c2ccccc2F)CCN(Cc2nnnn2CCc2ccccc2)CC1` as the molecule, how does the “hERG current change (%, negative = inhibition) at 10uM” value read?
A: 30.9%

Q: How did the “hERG current change (%, negative = inhibition) at 10uM” value turn out when `CCc1ccc(Nc2nnc(SCC(=O)c3c(N)n(C4CC4)c(=O)[nH]c3=O)s2)cc1` was run?
A: -17.7%

Q: For `CN(CC(=O)Nc1ccccc1Cl)C(=O)COC(=O)c1ccccc1[N+](=O)[O-]`, which “hERG current change (%, negative = inhibition) at 10uM” value is on record?
A: -6.07%

Q: For `C=CCn1c2ccccc2c2nnc(SCC(=O)Nc3cc(C)on3)nc21`, which “hERG current change (%, negative = inhibition) at 10uM” value is on record?
A: -8.39%

Q: Which “hERG current change (%, negative = inhibition) at 10uM” value does the source give for `COc1ccccc1Cn1c(=O)c2ccccc2n2c(SCC(=O)N3CCCCC3)nnc12` here?
A: 15.2%

Q: With `N#Cc1ccc(-c2cn(-c3ccccc3)c3[n+]2CCCS3)cc1.[Br-]` as the molecule, how does the “hERG current change (%, negative = inhibition) at 10uM” value read?
A: 16.3%

Q: Which “hERG current change (%, negative = inhibition) at 10uM” value does the source give for `CC1CCCCC1NC(=O)CC1Oc2ccccc2NC1=O` (centres unmarked) here?
A: 0.244%

Q: Which “hERG current change (%, negative = inhibition) at 10uM” value does the source give for `COc1ccc(N2CCN(C(=O)CCCC3=NS(=O)(=O)c4ccccc4N3)CC2)cc1` here?
A: -7.68%

Q: How did the “hERG current change (%, negative = inhibition) at 10uM” value turn out when `CN(C)S(=O)(=O)c1ccc(NC(=O)CN2CCOCC2)cc1` was run?
A: 9.72%

Q: How did the “hERG current change (%, negative = inhibition) at 10uM” value turn out when `Cc1ccc(NS(=O)(=O)c2cccc(C(=O)NCc3ccccn3)c2)cc1` was run?
A: -68.5%

Q: `C/C(NC(=O)c1ccccc1)=C1/C(=O)CC2C1C2(C)C` (centres unmarked) was tested. Which “hERG current change (%, negative = inhibition) at 10uM” value did it give?
A: 2.15%

Q: How did the “hERG current change (%, negative = inhibition) at 10uM” value turn out when `Cl.OCCN1CCN(CCOc2cccc(Cl)c2)CC1` was run?
A: -15.6%

Q: `Cc1c(NC(=O)C(C)OC(=O)c2cc3c4ccccc4n(C)c3s2)c(=O)n(-c2ccccc2)n1C` (centres unmarked) was tested. Which “hERG current change (%, negative = inhibition) at 10uM” value did it give?
A: -68.5%

Q: How did the “hERG current change (%, negative = inhibition) at 10uM” value turn out when `CC1(C)CC(N2CCCC2)=CC(=[N+]2CCCC2)C1.[I-]` was run?
A: -12.1%

Q: For `CC(=O)OCCCN1C(=O)c2cccc3cc(Br)cc(c23)C1=O`, which “hERG current change (%, negative = inhibition) at 10uM” value is on record?
A: 4.74%

Q: Which “hERG current change (%, negative = inhibition) at 10uM” value does the source give for `O=C(N/C(=C/c1cccs1)C(=O)N1CCOCC1)c1ccco1` here?
A: -1.03%

Q: How did the “hERG current change (%, negative = inhibition) at 10uM” value turn out when `O=C(NCc1ccccc1F)C1CCCN(c2cnccn2)C1` (centres unmarked) was run?
A: 13.4%

Q: How did the “hERG current change (%, negative = inhibition) at 10uM” value turn out when `COc1ccc(NC(=O)c2cc3c(s2)CCC(C)C3)cc1S(=O)(=O)N1CCOCC1` (centres unmarked) was run?
A: -19.1%
